# Assay results as given in the supplement of paper PMC10849652.
# Of roughly 7,900 targets only a part is listed; those with a hit were picked by preference. About 0.6% of all pairs of compound and target were hits.
# What was measured:
# Assay in all cases: log2 fold change, soluble protein after heating vs DMSO (PISA); higher = thermal stabilisation; K562 cells, 10 uM, 30 min; active = over 0.2 and 3.5 SD of the protein, either way, in both replicates (recomputed)
# [1] = compound: CC1=C(C=C(C=C1)NC(=O)C2=CC(=CC=C2)C(C)(C)C#N)NC3=CC4=C(C=C3)N=CN(C4=O)C
# Summary of the method: (§1)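 K562 cells at 2×10^6 cells/mL were given 10 μM compound for 30 min. Aliquots then went through 3 min of heating across 48°C-58°C, were pooled, and were extracted in PBS with 0.5% NP-40 at 4°C, and the supernatant after 21,000xg for 90 min was quantified by TMTpro 16plex LC-MS/MS with channel sums equalised. Thermal stability relative to control samples, from duplicates, is given as log2 fold change.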
# [2] = compound: CC1=C(C=C(C=C1)NC(=O)C2=CC(=CC=C2)N(C)C)NC(=O)C3=CC=C(C=C3)O
# Summary of the method: as §1
# [3] = compound: CC1=CC=C(C=C1)SC2=C3C=C(SC3=CN=C2)C(=O)N
# Summary of the method: as §1
# [4] = compound: CC1=NC(=CC=C1)C2=C(N=C(N2)C(C)(C)C)C3=CC4=NC=CN=C4C=C3
# Summary of the method: as §1
# [5] = compound: CCCCN(Cc1ccc(C(=O)NO)cc1)C(=O)Nc1ccccc1 [Nexturastat A]
# Summary of the method: as §1
# [6] = compound: CCCS(=O)(=O)Nc1ccc(F)c(C(=O)c2c[nH]c3ncc(-c4ccc(Cl)cc4)cc23)c1F [vemurafenib]
# Summary of the method: as §1
# [7] = compound: CCCS(=O)(=O)Nc1ccc(F)c(C(=O)c2c[nH]c3ncc(Cl)cc23)c1F
# Summary of the method: as §1
# [8] = compound: CCCc1cc(C)[nH]c(=O)c1CNC(=O)c1cc(-c2ccnc(N3CCN(C)CC3)c2)cc2c1cnn2C(C)C
# Summary of the method: as §1
# [9] = compound: CCN(CC)Cc1ccc2cc(COC(=O)Nc3ccc(C(=O)NO)cc3)ccc2c1 [givinostat]
# Summary of the method: as §1
# [10] = compound: CCN(CCCOc1ccc2c(Nc3cc(CC(=O)Nc4cccc(F)c4)[nH]n3)ncnc2c1)CCOP(=O)(O)O [barasertib]
# Summary of the method: as §1
# [11] = compound: CC[C@@H]1C(=O)N(C)c2cnc(Nc3ccc(C(=O)NC4CCN(C)CC4)cc3OC)nc2N1C1CCCC1
# Summary of the method: as §1
# [12] = compound: CC[C@@H]1C(=O)N(C)c2cnc(Nc3ccc(C(=O)N[C@H]4CC[C@H](N5CCN(CC6CC6)CC5)CC4)cc3OC)nc2N1C(C)C [volasertib]
# Summary of the method: as §1
# [13] = compound: CC[C@H](C)N1C=C(C2=C(C=C(C=C21)C3=CN=C(C=C3)N4CCNCC4)C(=O)NCC5=C(C=C(NC5=O)C)C)C
# Summary of the method: as §1
# [14] = compound: CC[C@H](C)[C@@H](C(=O)N[C@@H]([C@@H](C)O)C(=O)N[C@@H](CC(C)C)C(=O)[C@]1(CO1)C)NC(=O)[C@H]([C@@H](C)CC)N(C)C(=O)C [epoxomicin]
# Summary of the method: as §1
# [15] = compound: CCn1c(C(=O)N(C2CC2)C2CC2)cc2c3c(ncn3C)c(Nc3cc(C)n(C)n3)nc21
# Summary of the method: as §1
# [16] = compound: CCn1cc(-c2ccnc3[nH]c(-c4cccc(CN(C)C)c4)cc23)c(-c2ccc(NC(=O)N(C)C)cc2)n1
# Summary of the method: as §1
# [17] = compound: CN(C)CC(=O)Nc1ccc2[nH]c(=O)c3ccccc3c2c1
# Summary of the method: as §1
# [18] = compound: CN(CCOC1=CC=C(C=C1)C[C@H]2C(=O)NC(=O)S2)C3=CC=CC=N3 (racemic) [rosiglitazone]
# Summary of the method: as §1
# [19] = compound: CN1C2=C(C3=C1C(=O)N(N=C3)CC4=CC(=CC=C4)N)SC(=C2)S(=O)C
# Summary of the method: as §1
# [20] = compound: CN1CCC(CNc2ccc3ncc(-c4cccc(OC(F)(F)F)c4)n3n2)CC1
# Summary of the method: as §1
# Sequence of UniProt Q8TBX8 (Q8TBX8 whole entry, looked up): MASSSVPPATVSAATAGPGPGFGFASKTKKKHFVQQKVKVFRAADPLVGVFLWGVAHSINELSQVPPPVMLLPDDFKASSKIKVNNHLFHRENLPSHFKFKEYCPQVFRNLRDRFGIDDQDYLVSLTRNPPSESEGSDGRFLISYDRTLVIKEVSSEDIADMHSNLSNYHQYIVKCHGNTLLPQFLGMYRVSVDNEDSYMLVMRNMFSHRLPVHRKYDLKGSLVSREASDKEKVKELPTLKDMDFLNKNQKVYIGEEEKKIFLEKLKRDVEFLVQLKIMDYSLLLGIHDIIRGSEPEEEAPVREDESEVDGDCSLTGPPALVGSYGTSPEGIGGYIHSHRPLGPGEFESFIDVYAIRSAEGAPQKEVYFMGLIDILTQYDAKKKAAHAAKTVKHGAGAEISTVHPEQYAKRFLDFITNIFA
# Sequence of UniProt Q00577 (Q00577 whole entry, looked up): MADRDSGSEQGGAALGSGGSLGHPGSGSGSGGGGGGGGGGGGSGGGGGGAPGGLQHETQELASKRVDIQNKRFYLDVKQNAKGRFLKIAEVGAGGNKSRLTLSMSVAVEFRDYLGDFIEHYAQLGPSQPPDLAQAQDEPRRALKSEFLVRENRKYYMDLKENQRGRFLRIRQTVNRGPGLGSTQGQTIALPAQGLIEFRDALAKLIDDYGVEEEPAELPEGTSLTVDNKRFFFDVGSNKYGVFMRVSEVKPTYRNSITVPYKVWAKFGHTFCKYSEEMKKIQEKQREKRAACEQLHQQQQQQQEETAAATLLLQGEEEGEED
# Sequence of UniProt Q9UMR5 (Q9UMR5 whole entry, looked up): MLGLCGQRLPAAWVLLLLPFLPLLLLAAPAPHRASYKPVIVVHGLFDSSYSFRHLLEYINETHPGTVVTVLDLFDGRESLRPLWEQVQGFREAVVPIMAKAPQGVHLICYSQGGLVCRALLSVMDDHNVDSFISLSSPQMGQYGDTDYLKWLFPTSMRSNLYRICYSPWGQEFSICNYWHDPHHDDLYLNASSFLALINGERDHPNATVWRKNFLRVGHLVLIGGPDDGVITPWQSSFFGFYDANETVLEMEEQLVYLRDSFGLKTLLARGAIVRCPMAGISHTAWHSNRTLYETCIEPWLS
# Sequence of UniProt Q5JRX3 (Q5JRX3 whole entry, looked up): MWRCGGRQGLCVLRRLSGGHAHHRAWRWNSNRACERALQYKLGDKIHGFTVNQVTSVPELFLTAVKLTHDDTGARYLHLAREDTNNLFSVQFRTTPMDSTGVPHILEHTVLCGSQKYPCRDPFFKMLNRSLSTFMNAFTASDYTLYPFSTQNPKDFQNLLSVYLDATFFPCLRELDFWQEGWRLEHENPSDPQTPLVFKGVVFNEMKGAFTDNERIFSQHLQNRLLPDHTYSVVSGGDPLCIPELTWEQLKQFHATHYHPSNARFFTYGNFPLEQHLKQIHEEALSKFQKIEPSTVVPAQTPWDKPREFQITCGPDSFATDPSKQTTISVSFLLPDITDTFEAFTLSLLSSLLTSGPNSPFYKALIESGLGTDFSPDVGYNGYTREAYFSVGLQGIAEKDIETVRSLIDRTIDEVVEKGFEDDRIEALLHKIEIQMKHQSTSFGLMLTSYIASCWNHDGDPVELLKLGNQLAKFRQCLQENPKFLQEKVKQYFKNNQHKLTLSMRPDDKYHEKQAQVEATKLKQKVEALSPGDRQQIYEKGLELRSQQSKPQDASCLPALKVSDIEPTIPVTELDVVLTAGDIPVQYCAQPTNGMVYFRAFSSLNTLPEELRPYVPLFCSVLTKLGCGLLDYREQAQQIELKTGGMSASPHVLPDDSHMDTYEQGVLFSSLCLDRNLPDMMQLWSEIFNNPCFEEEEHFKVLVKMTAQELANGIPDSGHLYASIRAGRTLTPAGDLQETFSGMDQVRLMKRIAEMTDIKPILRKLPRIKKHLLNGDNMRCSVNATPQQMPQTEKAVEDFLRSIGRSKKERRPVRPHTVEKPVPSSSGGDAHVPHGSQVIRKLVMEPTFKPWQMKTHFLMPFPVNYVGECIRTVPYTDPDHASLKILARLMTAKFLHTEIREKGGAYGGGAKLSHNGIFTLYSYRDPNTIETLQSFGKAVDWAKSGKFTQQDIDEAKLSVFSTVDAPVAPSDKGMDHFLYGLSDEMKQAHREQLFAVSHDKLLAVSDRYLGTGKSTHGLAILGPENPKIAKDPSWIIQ
# Sequence of UniProt P06454 (P06454 whole entry, looked up): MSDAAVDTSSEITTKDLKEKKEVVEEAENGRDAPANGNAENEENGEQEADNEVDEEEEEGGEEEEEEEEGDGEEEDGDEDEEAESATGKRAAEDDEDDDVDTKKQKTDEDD
# Sequence of UniProt Q15008 (Q15008 whole entry, looked up): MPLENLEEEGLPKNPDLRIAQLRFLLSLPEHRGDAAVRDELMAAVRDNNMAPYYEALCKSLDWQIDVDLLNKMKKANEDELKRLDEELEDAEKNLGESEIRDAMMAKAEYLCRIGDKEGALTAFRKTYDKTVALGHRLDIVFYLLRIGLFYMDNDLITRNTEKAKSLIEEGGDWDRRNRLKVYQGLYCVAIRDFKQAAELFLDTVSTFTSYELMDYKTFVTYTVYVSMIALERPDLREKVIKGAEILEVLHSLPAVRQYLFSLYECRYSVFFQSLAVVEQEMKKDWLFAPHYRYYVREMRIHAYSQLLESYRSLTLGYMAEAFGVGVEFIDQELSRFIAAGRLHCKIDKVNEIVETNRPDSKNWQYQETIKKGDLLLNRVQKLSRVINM
# Sequence of UniProt Q13356 (Q13356 whole entry, looked up): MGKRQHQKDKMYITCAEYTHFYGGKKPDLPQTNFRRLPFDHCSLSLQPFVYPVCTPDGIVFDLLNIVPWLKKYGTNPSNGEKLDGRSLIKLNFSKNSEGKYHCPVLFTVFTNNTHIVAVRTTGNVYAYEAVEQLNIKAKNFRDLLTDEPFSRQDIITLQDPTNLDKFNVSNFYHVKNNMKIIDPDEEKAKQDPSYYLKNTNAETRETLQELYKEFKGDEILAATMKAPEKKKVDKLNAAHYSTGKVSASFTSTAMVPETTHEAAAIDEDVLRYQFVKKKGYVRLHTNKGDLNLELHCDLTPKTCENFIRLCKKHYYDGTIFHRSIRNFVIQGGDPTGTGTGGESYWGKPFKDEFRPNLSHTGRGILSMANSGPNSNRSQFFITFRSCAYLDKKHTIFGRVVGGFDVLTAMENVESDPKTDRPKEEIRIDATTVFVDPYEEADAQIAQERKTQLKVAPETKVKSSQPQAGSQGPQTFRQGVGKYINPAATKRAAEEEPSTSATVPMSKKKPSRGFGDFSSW
# Sequence of UniProt Q8TAP8 (Q8TAP8 whole entry, looked up): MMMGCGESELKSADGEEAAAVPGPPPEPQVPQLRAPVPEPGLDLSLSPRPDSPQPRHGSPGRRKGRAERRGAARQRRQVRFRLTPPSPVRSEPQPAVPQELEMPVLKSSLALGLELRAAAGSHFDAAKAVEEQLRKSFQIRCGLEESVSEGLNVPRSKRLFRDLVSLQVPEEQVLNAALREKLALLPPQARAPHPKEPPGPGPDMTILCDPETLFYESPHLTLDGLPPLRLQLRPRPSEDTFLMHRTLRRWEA
# Sequence of UniProt P48556 (P48556 whole entry, looked up): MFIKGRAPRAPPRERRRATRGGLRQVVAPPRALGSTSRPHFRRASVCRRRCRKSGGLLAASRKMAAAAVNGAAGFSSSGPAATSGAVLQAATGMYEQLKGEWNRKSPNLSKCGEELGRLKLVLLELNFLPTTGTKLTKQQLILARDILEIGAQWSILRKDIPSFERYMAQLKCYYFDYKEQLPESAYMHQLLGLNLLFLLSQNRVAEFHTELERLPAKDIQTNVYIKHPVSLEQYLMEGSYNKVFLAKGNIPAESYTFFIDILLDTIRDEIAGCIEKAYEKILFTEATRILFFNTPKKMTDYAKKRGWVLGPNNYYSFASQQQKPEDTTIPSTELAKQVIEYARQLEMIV
# Sequence of UniProt P0CG38 (P0CG38 whole entry, looked up): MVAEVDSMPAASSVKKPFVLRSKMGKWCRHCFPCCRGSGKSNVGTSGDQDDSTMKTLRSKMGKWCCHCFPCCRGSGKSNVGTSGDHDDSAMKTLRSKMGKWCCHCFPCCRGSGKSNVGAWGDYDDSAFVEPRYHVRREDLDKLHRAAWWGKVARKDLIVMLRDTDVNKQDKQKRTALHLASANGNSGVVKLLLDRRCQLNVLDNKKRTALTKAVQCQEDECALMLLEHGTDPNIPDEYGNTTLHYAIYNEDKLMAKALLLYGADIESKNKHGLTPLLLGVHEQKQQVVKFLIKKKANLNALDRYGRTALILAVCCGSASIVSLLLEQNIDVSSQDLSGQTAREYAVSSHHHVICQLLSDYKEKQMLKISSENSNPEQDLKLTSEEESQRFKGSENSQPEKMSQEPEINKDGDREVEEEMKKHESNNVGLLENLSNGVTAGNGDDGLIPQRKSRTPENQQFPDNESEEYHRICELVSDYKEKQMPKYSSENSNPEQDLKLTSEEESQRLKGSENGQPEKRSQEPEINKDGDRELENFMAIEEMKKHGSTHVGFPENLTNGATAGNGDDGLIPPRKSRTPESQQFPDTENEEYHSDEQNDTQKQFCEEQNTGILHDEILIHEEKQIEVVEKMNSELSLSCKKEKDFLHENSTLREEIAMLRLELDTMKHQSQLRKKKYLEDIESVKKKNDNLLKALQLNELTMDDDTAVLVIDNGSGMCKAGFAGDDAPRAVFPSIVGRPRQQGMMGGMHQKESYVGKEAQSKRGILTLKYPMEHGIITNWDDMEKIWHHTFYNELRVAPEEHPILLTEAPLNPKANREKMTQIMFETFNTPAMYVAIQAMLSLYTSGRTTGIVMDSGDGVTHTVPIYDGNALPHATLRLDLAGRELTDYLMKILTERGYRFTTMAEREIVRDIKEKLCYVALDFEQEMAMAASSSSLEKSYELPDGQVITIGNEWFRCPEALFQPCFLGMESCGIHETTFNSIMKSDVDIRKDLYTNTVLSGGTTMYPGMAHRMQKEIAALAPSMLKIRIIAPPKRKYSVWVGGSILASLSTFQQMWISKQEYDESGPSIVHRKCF
Target,log2 fold change [1],log2 fold change [2],log2 fold change [3],log2 fold change [4],log2 fold change [5],log2 fold change [6],log2 fold change [7],log2 fold change [8],log2 fold change [9],log2 fold change [10],log2 fold change [11],log2 fold change [12],log2 fold change [13],log2 fold change [14],log2 fold change [15],log2 fold change [16],log2 fold change [17],log2 fold change [18],log2 fold change [19],log2 fold change [20]
PSMD6 (UniProt Q15008),-0.007 (inactive),-0.004 (inactive),-0.045 (inactive),-0.045 (inactive),0.108 (inactive),-0.055 (inactive),-0.014 (inactive),0.01 (inactive),-0.034 (inactive),-0.012 (inactive),0.09 (inactive),0.18 (inactive),0.01 (inactive),-0.247 (inactive),-0.009 (inactive),0.063 (inactive),-0.023 (inactive),-0.029 (inactive),0.029 (inactive),0.061 (inactive)
QRSL1 (UniProt Q9H0R6),-0.001 (inactive),-0.079 (inactive),0.018 (inactive),0.041 (inactive),-0.09 (inactive),0.086 (inactive),0.061 (inactive),0.093 (inactive),0.033 (inactive),0.044 (inactive),0.044 (inactive),-0.167 (inactive),0.069 (inactive),0.027 (inactive),-0.003 (inactive),-0.029 (inactive),0.023 (inactive),0.055 (inactive),-0.053 (inactive),-0.095 (inactive)
PSMD8 (UniProt P48556),0.044 (inactive),0.047 (inactive),-0.056 (inactive),-0.045 (inactive),0.128 (inactive),-0.082 (inactive),-0.073 (inactive),0.022 (inactive),-0.04 (inactive),-0.034 (inactive),0.054 (inactive),0.25 (inactive),-0.01 (inactive),-0.286 (active),0.022 (inactive),0.039 (inactive),-0.037 (inactive),-0.048 (inactive),0.035 (inactive),0.016 (inactive)
PPP1R35 (UniProt Q8TAP8),-0.011 (inactive),0.065 (inactive),0.025 (inactive),0.034 (inactive),-0.009 (inactive),-0.049 (inactive),0.008 (inactive),-0.027 (inactive),0.112 (inactive),-0.074 (inactive),0.062 (inactive),0.101 (inactive),-0.062 (inactive),0.062 (inactive),0.009 (inactive),0.007 (inactive),-0.004 (inactive),0.035 (inactive),0.027 (inactive),-0.032 (inactive)
PLEKHM2 (UniProt Q8IWE5),0.064 (inactive),0.035 (inactive),0.052 (inactive),-0.011 (inactive),-0.028 (inactive),0.075 (inactive),0.124 (inactive),0.038 (inactive),0.177 (inactive),0.076 (inactive),-0.127 (inactive),-0.177 (inactive),0.009 (inactive),0.037 (inactive),-0.051 (inactive),-0.175 (inactive),0.003 (inactive),0.034 (inactive),-0.04 (inactive),-0.357 (active)
PIGT (UniProt Q969N2),-0.001 (inactive),-0.005 (inactive),0.02 (inactive),-0.016 (inactive),0.031 (inactive),-0.008 (inactive),0.009 (inactive),0.027 (inactive),-0.033 (inactive),0.004 (inactive),0.02 (inactive),-0.118 (inactive),0.035 (inactive),-0.011 (inactive),0.019 (inactive),-0.046 (inactive),0.013 (inactive),0.014 (inactive),0.015 (inactive),0.081 (inactive)
PSMC4 (UniProt P43686),0.016 (inactive),0.013 (inactive),-0.049 (inactive),-0.036 (inactive),0.03 (inactive),-0.066 (inactive),-0.083 (inactive),0.084 (inactive),-0.059 (inactive),-0.042 (inactive),0.033 (inactive),0.2 (inactive),-0.021 (inactive),-0.379 (active),-0.02 (inactive),0.086 (inactive),-0.033 (inactive),-0.021 (inactive),0.033 (inactive),0.06 (inactive)
PUF60 (UniProt Q9UHX1),0.046 (inactive),-0.018 (inactive),0.043 (inactive),0.022 (inactive),-0.003 (inactive),0.034 (inactive),0.14 (inactive),0.009 (inactive),0.022 (inactive),0.025 (inactive),-0.078 (inactive),-0.304 (active),0.033 (inactive),0.028 (inactive),-0.045 (inactive),-0.032 (inactive),0.007 (inactive),0.022 (inactive),-0.031 (inactive),0.051 (inactive)
PURA (UniProt Q00577),0.032 (inactive),0.032 (inactive),-0.101 (inactive),-0.121 (inactive),0.112 (inactive),-0.111 (inactive),-0.143 (inactive),0.144 (inactive),-0.008 (inactive),-0.091 (inactive),0.355 (inactive),0.418 (inactive),-0.087 (inactive),-0.197 (inactive),0.036 (inactive),0.26 (inactive),-0.095 (inactive),-0.18 (inactive),0.327 (inactive),0.441 (inactive)
PPIL2 (UniProt Q13356),0.005 (inactive),-0.084 (inactive),0.04 (inactive),0.023 (inactive),-0.059 (inactive),0.113 (inactive),0.123 (inactive),0.016 (inactive),0.123 (inactive),0.073 (inactive),-0.196 (inactive),-0.599 (active),0.159 (inactive),0.142 (inactive),-0.098 (inactive),-0.031 (inactive),0.08 (inactive),0.043 (inactive),-0.019 (inactive),-0.022 (inactive)
POTEI (UniProt P0CG38),0.056 (inactive),-0.035 (inactive),-0.012 (inactive),0.052 (inactive),-0.071 (inactive),0.08 (inactive),0.014 (inactive),-0.072 (inactive),-0.018 (inactive),0 (inactive),-0.009 (inactive),-0.009 (inactive),-0.043 (inactive),-0.039 (inactive),-0.026 (inactive),0.009 (inactive),-0.006 (inactive),-0.028 (inactive),-0.06 (inactive),0.035 (inactive)
PIP4K2C (UniProt Q8TBX8),-0.003 (inactive),-0.06 (inactive),0.073 (inactive),0.007 (inactive),-0.046 (inactive),-0.035 (inactive),0 (inactive),-0.029 (inactive),-0.047 (inactive),-0.016 (inactive),1.12 (active),1.19 (active),-0.096 (inactive),-0.022 (inactive),0.001 (inactive),0.05 (inactive),-0.016 (inactive),0.046 (inactive),0.699 (inactive),0.384 (inactive)
PLD3 (UniProt Q8IV08),0.002 (inactive),0.012 (inactive),0.034 (inactive),0.018 (inactive),-0.081 (inactive),-0.007 (inactive),0.019 (inactive),-0.028 (inactive),-0.072 (inactive),-0.013 (inactive),-0.369 (active),-0.437 (active),-0.038 (inactive),0.041 (inactive),0.052 (inactive),0.035 (inactive),0.014 (inactive),-0.007 (inactive),-0.027 (inactive),-0.488 (active)
PTMA (UniProt P06454),0.133 (inactive),-0.041 (inactive),0.053 (inactive),0.213 (inactive),-0.077 (inactive),0.05 (inactive),-0.044 (inactive),-0.008 (inactive),-0.022 (inactive),-0.013 (inactive),-0.167 (inactive),0.112 (inactive),-0.064 (inactive),0.2 (inactive),0.017 (inactive),-0.009 (inactive),-0.01 (inactive),-0.032 (inactive),-0.027 (inactive),-0.052 (inactive)
PPT2 isoform 3 (UniProt Q9UMR5),-0.064 (inactive),-0.002 (inactive),0.025 (inactive),0.078 (inactive),0 (inactive),-0.001 (inactive),0.052 (inactive),0.002 (inactive),0.041 (inactive),-0.017 (inactive),-0.57 (active),-0.87 (active),-0.006 (inactive),-0.021 (inactive),0.005 (inactive),0.206 (inactive),-0.068 (inactive),0.048 (inactive),-0.051 (inactive),-0.682 (active)
PITRM1 isoform 2 (UniProt Q5JRX3),0.21 (inactive),-0.064 (inactive),0.047 (inactive),0.073 (inactive),-0.152 (inactive),0.002 (inactive),-0.002 (inactive),0.018 (inactive),-0.047 (inactive),-0.03 (inactive),0.048 (inactive),0.489 (active),0.166 (inactive),-0.029 (inactive),0.074 (inactive),-0.084 (inactive),0.023 (inactive),0.03 (inactive),-0.124 (inactive),-0.189 (inactive)
